{"source": "paper PMC5540273", "about": "(PLoS ONE, 2017);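 further: KINOMEscan kinase panel screen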", "data": [{"tested_on": "CAMK2D", "conditions": "concentration: 1 μM, replicates: in singlicate; n = 1", "units": {"%Inh": "%"}, "values": [{"smiles": "CC(C)N1CCC(n2cnc(-c3ccc(F)cc3)c2-c2ccnc(N)n2)CC1", "note": "[SB-223132]", "%Inh": 1}, {"smiles": "Nc1n[nH]c2nnc(-c3ccccc3)cc12", "note": "[SB-517389]", "%Inh": 2}, {"smiles": "C[C@H]1CC[C@@H](C(=O)Nc2ccccc2)CN1c1cc(-c2ccc3c(N)n[nH]c3c2)nc(N)n1", "note": "[GSK2283293]", "%Inh": 3}, {"smiles": "CN1CCC(n2cnc(-c3ccc(F)cc3)c2-c2ccnc(NC3CCNCC3)n2)CC1", "note": "[SB-229482]", "%Inh": 7}, {"smiles": "Fc1cccc(COc2ccc(Nc3ncnc4sc(-c5ccc[nH]5)cc34)cc2Cl)c1", "note": "[GW707818]", "%Inh": 7}, {"smiles": "O=C(Nc1ccccc1F)NC1CCN(c2ccnc(Nc3ccc(F)cc3)n2)C1", "note": "(stereo not drawn) [GSK1379722]", "%Inh": 0}, {"smiles": "Clc1ccc(-c2cc(-c3c[nH]nc3-c3ccccn3)ccn2)cc1", "note": "[GW681251]", "%Inh": 0}, {"smiles": "COc1cc2ncnc(Nc3ccc(OCc4ccccc4Br)c(Cl)c3)c2cc1OC.Cl", "note": "[GI261590]", "%Inh": 0}, {"smiles": "Cl.Cl.c1ccc(-c2cc3ccncc3cc2OC2CCNCC2)cc1", "note": "[GSK1122999]", "%Inh": 26}]}]}
